From PubChem BioAssay
Values without a mark were called inactive. Entries that show only a call come without a potency. For some of these results: Potency and affinity values are given separately. Calls of active or inactive are those of the source. Unless noted, the rule behind the calls is not given here.

Legend:
[1] = antimalarial activity against Dd2 strain (AID 2302;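 active = growth inhibition above 50% at the single 2 µM test dose, taken to imply half-maximal potency below 2 µM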); conditions: P. falciparum Dd2 in RBCs, LDH growth readout, 72 h; at 2 µM; stronger effect = higher value
[2] = human hepatoma cell viability loss – ATP luminescence, cytotoxicity control for P. falciparum antimalarial project, primary screen (AID 2303;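 active = inhibition above 50%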); conditions: HepG2 viability, 24-48 h, at 10 µM, stronger effect = higher value
[3] = biological target: L-lactate dehydrogenase (Plasmodium falciparum (isolate CDC / Honduras)) (UniProt Q27743); assay: PfLDH activity inhibition – cell lysate, 3D7 strain, counter-screen for P. falciparum growth inhibition project (AID 2304); conditions: P. falciparum 3D7 crude extract, LDH APAD/NBT absorbance; at 2 µM; stronger effect = higher value
Sequence of L-lactate dehydrogenase (Plasmodium falciparum (isolate CDC / Honduras)) (Q27743 whole entry, looked up): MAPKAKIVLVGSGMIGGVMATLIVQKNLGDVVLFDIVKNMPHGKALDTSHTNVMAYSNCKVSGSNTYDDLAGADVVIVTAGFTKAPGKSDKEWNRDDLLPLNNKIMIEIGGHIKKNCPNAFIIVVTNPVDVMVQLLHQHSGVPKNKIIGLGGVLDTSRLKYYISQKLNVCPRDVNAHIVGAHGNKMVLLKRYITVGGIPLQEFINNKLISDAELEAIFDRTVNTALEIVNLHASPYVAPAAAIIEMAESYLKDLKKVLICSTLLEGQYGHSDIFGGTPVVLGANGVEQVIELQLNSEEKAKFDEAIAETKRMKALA

[4] = inhibition of 3D7 malaria parasite growth – strain 3D7 (AID 2306); conditions: P. falciparum 3D7 erythrocytic growth, LDH absorbance, 72 h; at 2 µM; stronger effect = higher value
[5] = biological target: Calcium-dependent protein kinase 1 (Plasmodium falciparum (isolate 3D7)) (UniProt P62344); assay: PfCDPK1 kinase inhibitors, biochemical, TCAMS library (AID 1159585; cut-off not given, nearly all actives have IC50 up to about 0.98 µM;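 note: inhibitors leave more ATP so luminescence rises with inhibition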); conditions: recombinant PfCDPK1, Kinase-Glo ATP depletion luminescence
Sequence of Calcium-dependent protein kinase 1 (Plasmodium falciparum (isolate 3D7)) (P62344 whole entry, looked up): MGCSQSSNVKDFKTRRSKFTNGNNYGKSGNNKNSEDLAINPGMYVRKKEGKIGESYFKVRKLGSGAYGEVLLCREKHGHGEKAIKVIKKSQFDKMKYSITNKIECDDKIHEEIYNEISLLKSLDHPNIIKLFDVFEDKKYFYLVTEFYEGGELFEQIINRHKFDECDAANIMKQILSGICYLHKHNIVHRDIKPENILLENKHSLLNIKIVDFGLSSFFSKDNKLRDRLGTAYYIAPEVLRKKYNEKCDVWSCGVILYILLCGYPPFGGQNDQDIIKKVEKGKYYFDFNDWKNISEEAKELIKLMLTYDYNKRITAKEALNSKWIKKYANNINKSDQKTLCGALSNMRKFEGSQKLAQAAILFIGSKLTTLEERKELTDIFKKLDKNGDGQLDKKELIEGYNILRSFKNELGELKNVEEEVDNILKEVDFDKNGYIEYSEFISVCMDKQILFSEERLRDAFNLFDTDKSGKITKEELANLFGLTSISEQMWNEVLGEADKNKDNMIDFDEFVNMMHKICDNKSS

[6] = biological target: Plasmodium falciparum protein kinase 6 (PK6, PF3D7_1337100) (UniProt Q8IDW1); assay: PfPK6 kinase inhibitors, biochemical, TCAMS library (AID 1159586); conditions: recombinant PfPK6, Kinase-Glo ATP depletion luminescence
Sequence of Plasmodium falciparum protein kinase 6 (PK6, PF3D7_1337100) (Q8IDW1 1-305): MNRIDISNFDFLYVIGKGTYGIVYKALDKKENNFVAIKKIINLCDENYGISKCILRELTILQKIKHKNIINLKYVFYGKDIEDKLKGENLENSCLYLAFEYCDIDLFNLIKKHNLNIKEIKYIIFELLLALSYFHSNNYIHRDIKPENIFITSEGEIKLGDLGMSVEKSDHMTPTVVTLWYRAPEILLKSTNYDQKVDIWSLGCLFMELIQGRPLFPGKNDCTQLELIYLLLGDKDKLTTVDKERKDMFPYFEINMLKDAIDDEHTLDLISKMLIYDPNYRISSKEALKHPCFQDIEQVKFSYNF

[7] = biological target: Protein kinase 7 (PK7), Plasmodium falciparum 3D7 (PF3D7_0213400) (UniProt Q7YTF7); assay: inhibition of Plasmodium PK7 catalytic activity – biochemical, TCAMS antimalarial set, Kinase-Glo luminescence (AID 1159587); conditions: recombinant PfPK7, Kinase-Glo ATP depletion luminescence
Sequence of Protein kinase 7 (PK7), Plasmodium falciparum 3D7 (PF3D7_0213400) (Q7YTF7 1-343): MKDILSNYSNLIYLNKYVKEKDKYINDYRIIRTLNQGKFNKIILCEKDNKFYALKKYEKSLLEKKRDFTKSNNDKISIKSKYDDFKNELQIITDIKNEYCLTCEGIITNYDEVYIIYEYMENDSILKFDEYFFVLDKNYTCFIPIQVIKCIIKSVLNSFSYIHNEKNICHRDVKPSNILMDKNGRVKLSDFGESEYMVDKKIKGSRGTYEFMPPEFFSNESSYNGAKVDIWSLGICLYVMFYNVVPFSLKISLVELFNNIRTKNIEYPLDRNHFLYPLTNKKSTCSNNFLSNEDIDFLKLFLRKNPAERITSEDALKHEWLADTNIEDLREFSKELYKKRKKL

[8] = biological target: Calcium-dependent protein kinase 4 (Plasmodium falciparum (isolate 3D7)) (UniProt Q8IBS5); assay: PfCDPK4 kinase inhibitors, biochemical, TCAMS library (AID 1159588; cut-off not given, nearly all actives have IC50 up to about 0.91 µM); conditions: recombinant PfCDPK4, Kinase-Glo ATP depletion luminescence
Sequence of Calcium-dependent protein kinase 4 (Plasmodium falciparum (isolate 3D7)) (Q8IBS5 whole entry, looked up): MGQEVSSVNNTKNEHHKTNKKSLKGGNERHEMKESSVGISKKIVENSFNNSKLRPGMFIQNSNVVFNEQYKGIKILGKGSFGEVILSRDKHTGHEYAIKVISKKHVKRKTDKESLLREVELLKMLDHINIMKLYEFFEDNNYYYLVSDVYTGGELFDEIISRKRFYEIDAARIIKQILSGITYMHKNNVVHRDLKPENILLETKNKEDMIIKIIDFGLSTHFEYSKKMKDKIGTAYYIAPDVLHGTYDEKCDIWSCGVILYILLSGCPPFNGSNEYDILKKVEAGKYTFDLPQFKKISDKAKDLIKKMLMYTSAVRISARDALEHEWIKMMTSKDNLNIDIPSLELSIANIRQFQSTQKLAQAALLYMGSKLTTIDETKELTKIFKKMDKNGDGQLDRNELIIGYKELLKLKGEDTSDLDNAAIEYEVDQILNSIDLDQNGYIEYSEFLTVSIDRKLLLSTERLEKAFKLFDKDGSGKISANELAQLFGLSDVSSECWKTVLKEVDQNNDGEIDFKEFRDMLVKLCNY

Structure (SMILES)	growth inhibition [1]	inhibition [2]	inhibition [3]	growth inhibition [4]	outcome [5]	outcome [6]	outcome [7]	outcome [8]
CN1CCC(Oc2ccc(CN3CC[C@H](NC(=O)c4ccc(F)c(F)c4)C3)c3ccccc23)C1 (stereo partly drawn)	27%	20%	2%	91% (active)	inactive	inactive	inactive	inactive
Fc1cccc(C=NNc2ccnc3cc(Cl)ccc23)c1	91% (active)	6%	-7%	99% (active)	inactive	inactive	inactive	inactive
Cc1cc(N[C@@H](Cc2ccccc2)C(=O)NCc2cccs2)nc(NCC2CCCCC2)n1	92% (active)	-5%	0%	100% (active)	inactive	inactive	inactive	inactive
CN(C)CCCOc1c(C(C)(C)C)cc(-c2cc(C(C)(C)C)c(OCCCN(C)C)c(C(C)(C)C)c2)cc1C(C)(C)C	99% (active)	25%	0%	100% (active)	inactive	inactive	inactive	inactive
O=C(NC1CC1)c1ccc(N2CCC(c3ccccc3)CC2)nc1	92% (active)	16%	1%	93% (active)	inactive	inactive	inactive	inactive
CCCCCCC(C)c1cc(OCCN(CC)CC)c2c(c1)OC(C)(C)C=C2c1ccncc1 (stereo not drawn)	71% (active)	14%	-1%	90% (active)	inactive	inactive	inactive	inactive
CCc1cn2c3c(cc(C(=O)N[C@@H](Cc4ccccc4)[C@H](O)CNCc4ccccc4)cc13)N(C)S(=O)(=O)CC2	99% (active)	3%	1%	98% (active)	inactive	inactive	inactive	inactive
NC1=NC2(CCCCC2)N(OCCOc2ccc(Cc3ccccc3)cc2)C(N)=N1	22%	34%	2%	86% (active)	inactive	inactive	inactive	inactive
CCc1cccc(OCC2CCCN(c3ccc(C(=O)NC4CC4)cn3)C2)c1 (stereo not drawn)	73% (active)	-1%	5%	94% (active)	inactive	inactive	inactive	inactive
Cc1oc(-c2ccccc2)nc1CCOc1ccc(C[C@H](Nc2ccccc2C(=O)c2ccccc2)C(=O)NCc2ccccn2)cc1	54% (active)	-2%	-1%	88% (active)	inactive	inactive	inactive	inactive
COC1CCC(C(=O)Nc2ccc(-c3cccc(-c4nc5c(C)cccc5[nH]4)c3)cc2)CC1 (stereo not drawn)	60% (active)	89% (active)	1%	97% (active)	inactive	inactive	inactive	inactive
CN(C)CCNC(=O)[C@H](CC1CCCCC1)NC(=O)c1ccc(O)c(-c2ccc(Cl)c(Cl)c2)c1	97% (active)	0%	-4%	98% (active)	inactive	inactive	inactive	inactive
c1ccc(CCNCc2cccc(-c3ccc(CNc4ccc5ncccc5c4)cc3)c2)cc1	27%	43%	-2%	93% (active)	inactive	inactive	inactive	inactive
CC(C)(C)c1ccc(CNC(=O)/C=C/c2ccc(CNC3CCNCC3)cc2)cc1	21%	6%	1%	96% (active)	inactive	inactive	inactive	inactive
CCOc1ccc(C(=O)N2CCOC(CCN3CCC(c4ccccc4)CC3)(c3ccc(Cl)c(Cl)c3)C2)cc1 (stereo not drawn)	71% (active)	14%	8%	88% (active)	inactive	inactive	inactive	inactive
CCN(CC)c1ccc(C=CC(=O)NCCN2CCC(N(C)C3CCCCC3C)CC2)cc1 (stereo not drawn)	18%	29%	-3%	88% (active)	inactive	inactive	inactive	inactive
CC(C)(C)c1ccc(CNC(=O)COc2ccc(-c3nnc(-c4cccc([N+](=O)[O-])c4)o3)cc2[N+](=O)[O-])cc1	25%	10%	-7%	93% (active)	inactive	inactive	inactive	inactive
COc1ccc(CNC2Cc3ccccc3C2)cc1-c1ccc(S(=O)(=O)NCc2cccnc2)s1	18%	49%	3%	91% (active)	inactive	inactive	inactive	inactive
O=C(Nc1ccc(-c2cncc(NCCCN3CCCC3)c2)cc1)c1ccccc1	49%	-1%	-2%	94% (active)	inactive	inactive	inactive	inactive
COc1ccc(F)cc1-c1ccccc1CNC(=O)c1cnn(-c2ccc([N+](=O)[O-])cc2)c1C(F)(F)F	75% (active)	-3%	-4%	89% (active)	inactive	inactive	inactive	inactive
O=C(NCc1ccc(C(=O)NC2CCCCCC2)cc1)c1ccc(O)c(-c2ccc(Cl)c(Cl)c2)c1	21%	-1%	-3%	83% (active)	inactive	inactive	inactive	inactive

Structure (SMILES)	growth inhibition [1]	inhibition [2]	inhibition [3]	growth inhibition [4]	outcome [5]	outcome [6]	outcome [7]	outcome [8]
CCN(CC)CCCOC(=O)c1ccc2c(c1)-c1ccc(C(=O)OCCCN(CC)CC)c3cccc-2c13	96% (active)	22%	-3%	98% (active)	inactive	inactive	inactive	inactive
CC(Oc1c(C2CCN(CCCCNC(=O)c3ccc(-c4ccc(C#N)cc4)cc3)CC2)ccc2c1CCCC2)C(N)=O (stereo not drawn)	83% (active)	41%	-3%	100% (active)	inactive	inactive	inactive	inactive
Cc1cccc2[nH]c(-c3ccc(-c4ccc(CNCC5CCCO5)cc4)s3)nc12 (stereo not drawn)	96% (active)	11%	-5%	100% (active)	inactive	inactive	inactive	inactive
CC1CCCCN1S(=O)(=O)c1ccc(NC(=O)c2cc(-c3ccccc3O)n[nH]2)cc1 (stereo not drawn)	96% (active)	26%	-1%	90% (active)	inactive	inactive	inactive	inactive
COc1ccc(C2CC(=O)C3=C(C2)NC(C)=C(C(=O)OC(C)C)C3c2c(F)cccc2Cl)cc1OC (stereo not drawn)	81% (active)	0%	-1%	93% (active)	inactive	inactive	inactive	inactive
O=C(NC1CCN(c2ccnc(Nc3ccc(F)cc3)n2)C1)c1cc2ccccc2s1 (stereo not drawn)	80% (active)	6%	-8%	99% (active)	inactive	inactive	inactive	inactive
Cc1ccc(/C=C/C(=O)NCCCCCN2CCCN(C(=O)Nc3ccc(Cl)c(Cl)c3)CC2)cc1	1%	24%	2%	95% (active)	inactive	inactive	inactive	inactive
NC(=O)c1cccc(Nc2nccc(Nc3ccc(Oc4c(Cl)cccc4Cl)c(Cl)c3)n2)c1	17%	2%	5%	93% (active)	inactive	inactive	inactive	inactive
O=C(Nc1ccc(Cl)cc1)c1cc(Cl)cc2[nH]c(C(F)(F)F)nc12	100% (active)	87% (active)	2%	100% (active)	inactive	inactive	inactive	inactive
Cc1cccc2[nH]c(-c3ccc(-c4cccc(CN5CCN(CCO)CC5)c4)cc3)nc12	55% (active)	20%	-3%	100% (active)	inactive	inactive	inactive	inactive
O=C(/C=C/c1ccc(Cl)c(Cl)c1)NCCCCCN1CCCN(C(=O)Nc2cc(Cl)cc(Cl)c2)CC1	4%	53% (active)	6%	96% (active)	inactive	inactive	inactive	inactive
CNC(=C[N+](=O)[O-])NCCSCc1cc(C)c(CN(C)C)s1	96% (active)	48%	-1%	98% (active)	inactive	inactive	inactive	inactive
CO/C(=C\C=C\c1cc2cc(Cl)c(Cl)cc2[nH]1)C(=O)NCCCN1CCN(C2CCCCC2)CC1	97% (active)	60% (active)	-3%	99% (active)	inactive	inactive	inactive	inactive
COc1ccc(CNC2CCN(c3ccc(NC(=O)c4cccc(Cl)c4)cc3)CC2)cc1OC	13%	26%	6%	96% (active)	inactive	inactive	inactive	inactive
Cc1sc2ncnc(Sc3nnc(N)s3)c2c1C	100% (active)	9%	-1%	101% (active)	inactive	inactive	inactive	inactive
CC(C)N1CCC(NCc2ccc(-c3ccc(Cl)cc3)cc2)CC1	48%	50% (active)	-3%	99% (active)	inactive	inactive	inactive	inactive
CN1CC[C@@H](Oc2cc(NC(=O)Nc3ccc(Cl)c(C(F)(F)F)c3)ccc2Cl)C1	68% (active)	17%	0%	100% (active)	inactive	inactive	inactive	inactive
CC(C)C[C@@H](CNC[C@H](CC(C)C)NC(=O)OC(C)(C)C)NC(=O)OC(C)(C)C	58% (active)	4%	1%	88% (active)	inactive	inactive	inactive	inactive
CC[C@H](C)CNC(=O)c1ccnc(-c2ccc(CNC3Cc4ccccc4C3)cc2)c1	87% (active)	18%	-3%	102% (active)	inactive	inactive	inactive	inactive
COc1cc2nc(NCCc3ccccc3)nc(N(C)Cc3ccccc3)c2cc1OC	58% (active)	31%	-6%	96% (active)	inactive	inactive	inactive	inactive
